These results are taken from PubChem BioAssay (NCI).

Each structure is given as a SMILES string. “And” between values parts separate entries of the source, which are not always exact repeats. Identical values can stand only once. Compounds without any hit were thinned out: in the full panel of roughly 83,000, 20% have a hit.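 Interpretation: 100, growth as untreated; towards 0, rising growth inhibition; 0, no net growth; 0 to -100, cell death. Compounds scoring below 10 were considered active.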 Unmarked numbers belong to inactive results. The source made the active and inactive calls.

The subject of the assay is HS 578T breast. As to the kind of experiment: NCI-60 one-dose screen, 48 h (100 = growth as untreated, 0 = no growth, -100 = all killed). To be noted: 10 µM unless noted.
Regarding `CCCCn1c(=O)c(C(=O)NCc2ccccc2Cl)c(O)c2ccccc21`, the growth was 101%.
On to `O=C(NCCCN1CC1)Nc1cccc2ccccc12`, for which the growth was 96.2% and 106%.
Regarding `Oc1cc(N2CC2)c(O)cc1N1CC1`, the growth was -17.4% (active).
Take `CC12CCC3C4CCC(=O)C=C4CCC3C1CC1CC(=O)OC12` (stereo not drawn): the growth is 95.7%.
`CCOP(=O)(OCC)C(=O)N(CC)CC`: the growth was 101%.
In the case of `C#Cc1cccc(Nc2nc(Cl)nc3cc(NC(=O)CF)ccc23)c1` it was 84.3%; in that of `CC[C@H](C)[C@H](NC(=O)[C@H]1CCCCN1C)C(=O)N(C)[C@H](C(=O)NC12CC(C(=O)N[C@@H](Cc3ccccc3)C[C@H](C)C(=O)OC)(C1)C2)C(C)C`, 118%.
`CN1CCC2(CC1)C(C#N)C(=O)NC(=O)C2C#N` (stereo not drawn): the growth was 113%.
Turning to `CC12CCC3C(CCC4CC(O)CCC43C)C1CCC2=O` (stereo not drawn), the growth is 81.9%.
In the case of `C=CC[PH+](c1ccccc1)c1ccccc1.C=CC[PH+](c1ccccc1)c1ccccc1.[Pt+2].[S-]c1nc2ccccc2[nH]1.[S-]c1nc2ccccc2[nH]1` it was -16.6% (active); in that of `Cc1cc[c-]cc1.Fc1c[c-]c(-c2ccccn2)c(F)c1.[Pt+2].c1ccc([PH+](c2ccccc2)c2ccccn2)cc1`, 39.1%; in that of `C=C[Se]CC(=O)/C=C/c1ccccc1`, 66.1%.
Take `CCCCCCCCCCCCCCCCCC1OCC(COC(=O)O[C@@H](C(=O)O[C@H]2C[C@@]3(O)[C@@H](OC(=O)c4ccccc4)[C@@H]4[C@]5(OC(C)=O)CO[C@@H]5C[C@H](O)[C@@]4(C)C(=O)[C@H](OC(C)=O)C(=C2C)C3(C)C)[C@@H](NC(=O)c2ccccc2)c2ccccc2)O1` (stereo partly drawn): the growth was 28.9%.
